In one experiment the test system is MKL-1. The experiment can be described thus: qHTS assay to identify novel small-molecules to repurpose for Merkel cell carcinoma treatment (AID 1296009). Note: nearly all actives have a fitted effect of over 60% in size. The note with it: MCC and control cell lines, CellTiter-Glo viability, 72 h; series mostly up to 46 µM. In a few lines: (§1)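 qHTS format: cells treated with library compounds in DMSO across 8 (NPC) or 11 (MIPE) concentrations. Readout after 72 hr at 37 degree celsius was CellTiter-Glo luminescence.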
(qHTS replaces the single test concentration by a dilution series.)

The subject of a further experiment is MKL-2. The description is as above. The following applies: MCC and control cell lines, CellTiter-Glo viability, 72 h; series mostly up to 46 µM. Summed up: as §1
A general note: ATP-based viability assays read luminescence as a measure of living cells.

The subject of a further experiment is UISO. The experiment is described as above. The note with it: MCC and control cell lines, CellTiter-Glo viability, 72 h; series mostly up to 46 µM. In a few lines: as §1
Another experiment deals with CASKI. As to the kind of experiment: Primary qHTS to identify gynecologic anti-cancer compounds using libraries of approved drugs and bioactive compounds (AID 1345084). Note: nearly all actives have a fitted effect of over 55% in size. The note with it: Gynecologic cancer cell panel viability, ATPlite luminescence, 48 h; series mostly up to 57.5 µM. In a few lines: (§2)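 48 h compound exposure at 37 C, 5% CO2; five-point qHTS. ATPlite luminescence readout of cell ATP.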

The test system of the next experiment is Es-2. Described as above. The note with it: Gynecologic cancer cell panel viability, ATPlite luminescence, 48 h; series mostly up to 57.5 µM. Summed up: as §2
Another experiment deals with HeLa. The experiment is described as above. The note with it: Gynecologic cancer cell panel viability, ATPlite luminescence, 48 h; series mostly up to 57.5 µM. In a few lines: as §2
For another experiment, the system named is Hek293T. The description is as above. The following applies: Gynecologic cancer cell panel viability, ATPlite luminescence, 48 h, control line for the selectivity index; series mostly up to 57.5 µM. Summed up:
as §2

For another experiment, the system named is JEG-3. The experiment is described as above. The following applies: Gynecologic cancer cell panel viability, ATPlite luminescence, 48 h; series mostly up to 57.5 µM. Summed up: as §2
The next experiment deals with OV90. The experiment is described as above. The following applies: Gynecologic cancer cell panel viability, ATPlite luminescence, 48 h; series mostly up to 57.5 µM. In a few lines:
as §2

The subject of another experiment is PA-1. The experiment is described as above. The following applies: Gynecologic cancer cell panel viability, ATPlite luminescence, 48 h; series mostly up to 57.5 µM. Summed up: as §2
The test system of another experiment is Tov-21-G. Described as above. The note with it: Gynecologic cancer cell panel viability, ATPlite luminescence, 48 h; series mostly up to 57.5 µM. In a few lines:
as §2

Another experiment deals with Tov112D. The description is as above. The note with it: Gynecologic cancer cell panel viability, ATPlite luminescence, 48 h; series mostly up to 57.5 µM. Summed up:
as §2

Experiment [1] can be described thus: qHTS assay to identify inhibitors of the type 1 interferon - major histocompatibility complex class I in skeletal muscle: Counter screen cell viability and HiBit confirmation (AID 1347412). For all read-outs here: nearly all actives have a fitted effect of over 60% in size. The note with it: iHSKM muscle cells + IFN-b, HiBiT or CellTiter-Glo, 24 h; for activity change, negative = inhibition: at 45.9 µM (top of the series). Summed up:
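Human myoblast knock-in line, 4.0 ng/ml IFN-beta stimulation, 24 h compound treatment. Endpoints: HiBiT lytic luminescence (HLA-B level) and CellTiter Glo (ATP). Dosing 12 concentrations, 3-fold steps, 46 uM highest final.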

The subject of another experiment is CAOV3. As to the kind of experiment: Primary qHTS to identify gynecologic anti-cancer compounds using libraries of approved drugs and bioactive compounds (AID 1345084). Note: nearly all actives have a fitted effect of over 55% in size. The following applies: Gynecologic cancer cell panel viability, ATPlite luminescence, 48 h; series mostly up to 57.5 µM. In a few lines:
as §2

A further experiment has as its system WaGa. As to the kind of experiment: qHTS assay to identify novel small-molecules to repurpose for Merkel cell carcinoma treatment (AID 1296009). Note: nearly all actives have a fitted effect of over 60% in size. The following applies: MCC and control cell lines, CellTiter-Glo viability, 72 h; series mostly up to 46 µM. Summed up: as §1
The next experiment has as its system C33A. The experiment can be described thus: Primary qHTS to identify gynecologic anti-cancer compounds using libraries of approved drugs and bioactive compounds (AID 1345084). Note: nearly all actives have a fitted effect of over 55% in size. The note with it: Gynecologic cancer cell panel viability, ATPlite luminescence, 48 h; series mostly up to 57.5 µM. Summed up: as §2
The next experiment relates to SKOV3. The experiment is described as above. The note with it: Gynecologic cancer cell panel viability, ATPlite luminescence, 48 h; series mostly up to 57.5 µM. Summed up: as §2

“And” between values parts separate entries of the source, which are not always exact repeats. Equal entries are not always repeated. Results filed as inconclusive are left out. Unmarked numbers belong to inactive results. The source made the active and inactive calls. Calls come from the whole dose curve; as a rule, active = well fitted curve in the direction sought with a large enough effect; inconclusive = small, poorly fitted or top-dose-only effect, or another doubt; inactive = no such curve, though single readings can be large; an effect the other way counts as inactive or inconclusive.
% is set by controls: 0 for no effect and ±100 for the full control effect; potency is the fitted concentration of half-maximal effect.

For the compound `Cc1[nH]nc2ccc(-c3cncc(OC[C@@H](N)Cc4ccccc4)c3)cc12`, the Potency in the experiment with MKL-1 was 1.87 µM (active); with MKL-2, 1.66 µM (active); with UISO, 0.833 µM (active); in the experiment with CASKI, 6.31 µM (active); in the experiment on Es-2, 8.91 µM (active); with HeLa it was 2.24 µM (active). Further, the Potency is 1.78 µM (active) with Hek293T; 10 µM (active) in the experiment on JEG-3; 3.55 µM (active) with OV90; 3.55 µM (active) in the experiment with PA-1; 2.82 µM (active) with Tov-21-G; 2 µM (active) with Tov112D. For the same compound, the Potency in [1] (HiBiT) was 0.991 µM (active). Moreover, the activity change, negative = inhibition in experiment [1] (Viability) was -12.9%.
`CC[C@@H]1C(=O)N(C)c2cnc(Nc3ccc(C(=O)NC4CCC(N5CCN(CC6CC6)CC5)CC4)cc3OC)nc2N1C(C)C` (some centres not stated): the Potency is 0.0743 µM (active) with MKL-1; 4.18 µM (active) in the experiment on MKL-2; 12.6 µM (active) in the experiment on CAOV3; 17.8 µM (active) in the experiment on CASKI; 3.98 µM (active) in the experiment on Es-2; 15.8 µM (active) and 12.6 µM (active) in the experiment with OV90. Moreover, the Potency was 0.251 µM (active) in the experiment with PA-1 and 6.25 µM (active) in experiment [1] (HiBiT).
`O=C(CCCCCCC(=O)Nc1ccc([C@H]2O[C@@H](CSc3nc(-c4ccccc4)c(-c4ccccc4)o3)C[C@@H](c3ccc(CO)cc3)O2)cc1)NO`: the Potency with MKL-1 was 8.33 µM (active); in the experiment with MKL-2 it was 8.33 µM (active); in the experiment on WaGa, 7.43 µM (active). The Potency result with CAOV3, in the experiment with CASKI, in the experiment with Es-2, in the experiment on HeLa, with Hek293T and in the experiment with Tov112D was “inactive” throughout.
Turning to `O=c1[nH]nc(Sc2ncc([N+](=O)[O-])s2)n1-c1ccc2c(c1)OCCO2`, the Potency with MKL-1 is 3.72 µM (active); with MKL-2 it was 5.26 µM (active); in the experiment on UISO, 7.43 µM (active); in the experiment on WaGa it was 5.26 µM (active); in [1] (HiBiT) it was 14 µM (active).
For the compound `CN1CCN(c2cc(C(=O)Nc3ccc4c(c3)-c3c(c(C(N)=O)nn3-c3ccc(F)cc3)CC4)c(Cl)cn2)CC1`, the Potency with MKL-1 is 26.4 µM (active); in the experiment on MKL-2, 26.4 µM (active); in experiment [1] (HiBiT), 22.2 µM (active); in experiment [1] (Viability) it was 27.9 µM (active). Further, the Potency result in the experiment on UISO and in the experiment on WaGa was “inactive” in each case.
Regarding `O=C(NC1CCNCC1)c1[nH]ncc1NC(=O)c1c(Cl)cccc1Cl`, the Potency was 0.372 µM (active) with MKL-1, 0.833 µM (active) with MKL-2, 1.32 µM (active) with UISO and 0.442 µM (active) in experiment [1] (HiBiT). In addition, in experiment [1] (Viability), the activity change, negative = inhibition is 4.1%.
In the case of `Cn1cncc1[C@@](N)(c1ccc(Cl)cc1)c1ccc2c(c1)c(-c1cccc(Cl)c1)cc(=O)n2C`, the Potency in the experiment on MKL-1 is 4.69 µM (active); in the experiment on MKL-2, 3.72 µM (active); in the experiment on WaGa, 0.935 µM (active). For the same compound, the activity change, negative = inhibition in [1] (HiBiT) was -17.7%; in [1] (Viability), -17.4%.
`COc1cc(-c2nn(C3CCC(N4CCN(C(C)=O)CC4)CC3)c3ncnc(N)c23)ccc1NC(=O)c1cc2ccccc2n1C` (configuration not stated): the figures for the Potency in the experiment on MKL-1 and with UISO were 3.72 µM (active) and 18.7 µM (active), respectively. Also, the Potency result with MKL-2, in the experiment on C33A, in the experiment on Es-2, in the experiment with HeLa, with Hek293T and with JEG-3 was “inactive” throughout. Moreover, the Potency result in the experiment with OV90, in the experiment with SKOV3 and in the experiment on Tov112D was “inactive” in each case.
Turning to `CCCCc1nc2cc(C=CC(=O)NO)ccc2n1CCN(CC)CC`, the Potency in the experiment with MKL-1 is 3.32 µM (active); in the experiment on MKL-2, 0.526 µM (active); with WaGa, 0.372 µM (active).
Take `CCCCOc1c(C(=O)c2c(F)cc(C)cc2F)cnc2n[nH]cc12`: the Potency entry in the experiment with MKL-1, in the experiment with MKL-2, in the experiment on WaGa, in the experiment with C33A, in the experiment on CAOV3 and in the experiment with CASKI was “inactive” in each case. Besides, the Potency entry in the experiment with JEG-3 and in the experiment on SKOV3 was “inactive” each time. In addition, the Potency with HeLa is 8.91 µM (active); in the experiment with PA-1, 7.94 µM (active).
`C[C@@]12O[C@@H](C[C@]1(O)CO)n1c3ccccc3c3c4c(c5c6ccccc6n2c5c31)CNC4=O`: the Potency with MKL-1 is 1.48 µM (active); in the experiment on MKL-2, 0.0526 µM (active); in the experiment with UISO, 1.66 µM (active); in the experiment with WaGa, 0.833 µM (active); in experiment [1] (HiBiT), 0.701 µM (active). For the same compound, the activity change, negative = inhibition in experiment [1] (Viability) is -0.759%.
For `C=CC(=O)Nc1cccc(Oc2nc(Nc3ccc(N4CCN(C)CC4)cc3)ncc2Cl)c1`, the Potency in the experiment on MKL-1 was 3.32 µM (active); in the experiment on MKL-2 it was 8.33 µM (active); with CAOV3 it was 7.94 µM (active); in the experiment on CASKI, 10 µM (active); in the experiment on HeLa, 7.94 µM (active); with PA-1 it was 8.91 µM (active). In addition, the Potency was 3.16 µM (active) in the experiment on SKOV3, 8.91 µM (active) in the experiment with Tov-21-G, 5.62 µM (active) with Tov112D and 22.2 µM (active) in experiment [1] (HiBiT). Besides, the Potency result in the experiment on Es-2, with JEG-3 and in the experiment with OV90 was “inactive” each time.
In the case of `CC(C)[C@H](C(=O)Nc1ccc(C(=O)NO)cc1)c1ccccc1`, the Potency with MKL-1 is 0.935 µM (active); in the experiment with MKL-2, 0.833 µM (active); in the experiment on UISO, 3.32 µM (active); in the experiment with WaGa, 0.662 µM (active); in [1] (HiBiT), 1.11 µM (active). In addition, the activity change, negative = inhibition in experiment [1] (Viability) was -7.44%.
In the case of `CN1CCN(Cc2ccc(NC(=O)Nc3ccc(Oc4cc(NC(=O)C5CC5)ncn4)cc3)cc2C(F)(F)F)CC1`, the Potency is 0.372 µM (active) in the experiment on MKL-1; 0.264 µM (active) in the experiment with MKL-2; 0.332 µM (active) in the experiment with UISO; 1.78 µM (active) in the experiment on CASKI; 1.58 µM (active) in the experiment on Es-2; 0.891 µM (active) with HeLa. Further, the Potency is 1.41 µM (active) in the experiment with Hek293T; 2.82 µM (active) in the experiment with JEG-3; 0.631 µM (active) in the experiment on OV90; 0.794 µM (active) in the experiment on PA-1; 0.708 µM (active) in the experiment with Tov112D; 0.442 µM (active) in [1] (HiBiT). Also, the activity change, negative = inhibition in experiment [1] (Viability) is 13.9%.
As for `Nc1cc(C(F)(F)F)c(-c2cc(N3CCOCC3)nc(N3CCOCC3)n2)cn1`, the Potency in the experiment on MKL-1 was 1.66 µM (active); in the experiment with UISO it was 1.66 µM (active); with C33A, 15.8 µM (active); in the experiment with CASKI, 3.55 µM (active); in the experiment on Es-2, 6.31 µM (active); with HeLa, 3.98 µM (active). The Potency with Hek293T was 3.16 µM (active); with JEG-3, 7.94 µM (active); in the experiment on OV90 it was 10 µM (active); in the experiment with PA-1 it was 6.31 µM (active); in the experiment with Tov112D it was 2.82 µM (active). Moreover, in the experiment on MKL-2, the Potency entry was “inactive”.
As for `Cc1cccc(C=NNc2cc(N3CCOCC3)nc(OCCc3ccccn3)n2)c1`, the Potency with MKL-1 was 20.9 µM (active); with MKL-2, 16.6 µM (active). Further, in the experiment on WaGa, the Potency result is “inactive”.
For `Cn1c2cc(S(C)=O)sc2c2cnn(Cc3cccc(N)c3)c(=O)c21` (configuration not stated), the Potency entry with MKL-1, in the experiment on MKL-2 and with WaGa was “inactive” throughout.
